In all, about 310,000 compounds went through this assay and about 14,000 (4.5%) showed an effect of 50% or more. Effects have a minus sign here. The list comes from a sample in which strong results are over-represented; it also holds similar structures and randomly drawn compounds.
Molecular target: human ether-à-go-go-related gene (hERG) potassium channel (human, UniProt Q12809)
Assay: primary screen, population patch clamp on CHO cells stably expressing hERG; higher = less effect of the substance
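Also: peak tail current of the secondary pulse compared with the same well before compound.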

human ether-à-go-go-related gene (hERG) potassium channel, sequence (Q12809 whole entry, looked up): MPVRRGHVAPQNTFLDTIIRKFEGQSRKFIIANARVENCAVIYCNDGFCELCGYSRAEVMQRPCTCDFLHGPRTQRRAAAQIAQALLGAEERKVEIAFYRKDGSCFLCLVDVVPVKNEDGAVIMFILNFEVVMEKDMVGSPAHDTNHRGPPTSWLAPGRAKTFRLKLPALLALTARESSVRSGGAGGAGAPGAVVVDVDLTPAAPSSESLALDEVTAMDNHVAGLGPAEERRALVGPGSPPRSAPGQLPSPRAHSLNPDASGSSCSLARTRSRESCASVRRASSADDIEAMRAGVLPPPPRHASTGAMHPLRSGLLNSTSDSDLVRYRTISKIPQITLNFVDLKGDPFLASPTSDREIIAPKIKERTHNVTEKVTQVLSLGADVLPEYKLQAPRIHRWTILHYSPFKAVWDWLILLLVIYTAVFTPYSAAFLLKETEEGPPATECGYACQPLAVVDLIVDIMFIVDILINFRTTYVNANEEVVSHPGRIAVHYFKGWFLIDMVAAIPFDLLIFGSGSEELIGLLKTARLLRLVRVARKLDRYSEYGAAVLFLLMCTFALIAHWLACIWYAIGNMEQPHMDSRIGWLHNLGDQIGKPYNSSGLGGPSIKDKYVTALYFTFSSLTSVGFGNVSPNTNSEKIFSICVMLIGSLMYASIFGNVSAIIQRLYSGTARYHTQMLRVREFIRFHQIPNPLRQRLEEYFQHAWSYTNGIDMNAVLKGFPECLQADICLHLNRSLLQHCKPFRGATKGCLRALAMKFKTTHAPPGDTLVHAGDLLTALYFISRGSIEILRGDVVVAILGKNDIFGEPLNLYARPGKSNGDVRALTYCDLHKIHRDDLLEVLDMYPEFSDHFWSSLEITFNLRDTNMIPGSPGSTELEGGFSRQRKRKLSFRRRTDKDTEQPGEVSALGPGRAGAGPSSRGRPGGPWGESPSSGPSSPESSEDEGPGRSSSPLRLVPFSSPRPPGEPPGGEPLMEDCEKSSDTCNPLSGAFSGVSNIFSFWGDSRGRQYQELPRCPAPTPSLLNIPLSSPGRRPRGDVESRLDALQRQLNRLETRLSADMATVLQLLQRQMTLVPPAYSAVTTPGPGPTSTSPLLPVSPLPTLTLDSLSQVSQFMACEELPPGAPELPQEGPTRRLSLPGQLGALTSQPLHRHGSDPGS

| SMILES | hERG current change (%, negative = inhibition) at 10uM |
| --- | --- |
| Cc1ccc(S(=O)(=O)Nc2ccccc2/C=N/c2nc3ccccc3n2C)cc1 | -13.5% |
| O=C(c1cccc(Oc2ccc([N+](=O)[O-])cc2)c1)N1CCOCC1 | -34.3% |
| O=C(c1ccco1)N1CCN(C(=O)c2cc3ccccc3oc2=O)CC1 | -13.2% |
| Cc1cccc(OCCCn2c(CO)nc3ccccc32)c1 | -32.3% |
| Cc1ccccc1-c1nc(CN2CCC(C(=O)NC3CCN(Cc4ccccc4)CC3)CC2)c(C)o1 | -43% |
| CCCSc1cc(N2CCN(C)CC2)nc(-c2ccc(OC)cc2)n1.Cl | -29.2% |
| COc1cc(OC)c(NC(=O)c2ccco2)cc1Cl | -14.3% |
| Cc1ccc2c(c1)C(O)(CC(=O)c1ccc(C)s1)C(=O)N2 (stereo not drawn) | 21.4% |
| COc1ccc(-c2csc(N(CC3CCCO3)C(=O)c3cccs3)n2)cc1 (stereo not drawn) | -11.4% |
| CN(c1ccc(OCC(=O)OCC(=O)Nc2ccc(F)cc2)cc1)S(=O)(=O)c1ccc(Cl)cc1 | -59.2% |
| Cc1cc(C(F)F)n2ncc(C(=O)NCCc3ccc(Cl)cc3)c2n1 | -45% |
| O=C(Cn1cc(Cl)ccc1=O)c1ccc(Cl)cc1 | 11.7% |
| c1ccc(CCNc2ncnc3ccccc23)cc1 | -43.2% |
| C/C(=N\NC(=O)CSc1nc(C)cc(C)n1)c1ccc([N+](=O)[O-])cc1 | -10.8% |
| CSc1ccc(-c2nc(CN(C)C3CCOC3)c(C)o2)cc1 (stereo not drawn) | -31.4% |
| O=C1CC(N2CCN(c3ccccn3)CC2)C(=O)N1CC(c1ccccc1)c1ccccc1 (stereo not drawn) | -64% |
| O=C1c2ccccc2C(=O)N1Cc1ccco1 | -3.32% |
| Cl.NC(=O)c1c(NC(=O)c2ccccc2)sc2c1CCN(Cc1ccccc1)C2 | 7.85% |
| COc1cccc(CNc2nc(-c3cccnc3)nc3ccccc23)c1 | -15.6% |
| S=C(NC1CCCCC1)N(CCc1nc2ccccc2[nH]1)C1CCCC1 | 4.83% |
| CCN(CC)S(=O)(=O)c1ccc2c(c1)nc(SCC(=O)N1CCCCCC1)n2-c1ccc(OC)cc1 | -21% |
| O=C(C[n+]1cc(-c2ccc(Cl)cc2)n2c1CCCCC2)c1ccccc1.[Br-] | -12.5% |
| COC(=O)c1cc(C(=O)N2CCN(c3ccccc3OC)CC2)cc([N+](=O)[O-])c1 | -34.7% |
| CCOC(=O)C1CCCN(CC(=O)Nc2c(C(=O)OC)[nH]c3ccccc23)C1 (stereo not drawn) | -25.2% |

| SMILES | hERG current change (%, negative = inhibition) at 10uM |
| --- | --- |
| CCc1nc2c3cnn(-c4cc(Cl)ccc4C)c3ncn2n1 | 5.24% |
| Cc1ccc(NC(=O)CCN2C(=O)c3cccc4cccc(c34)C2=O)cc1 | 9.71% |
| CCOC(=O)C1(Cc2ccccc2)CCN(Cc2cnc(N3CCOCC3)s2)CC1 | -42.4% |
| CN(C)CCCN(C(=O)c1ccco1)c1nc(-c2ccc(Cl)cc2)cs1.Cl | -72.5% |
| O=C(Nc1nc2ccccc2n1CCN1CCCCC1)C1CCCCC1 | -61.2% |
| CCOC(=O)c1ccc(-n2c(CN3CCN(CC)CC3)nc3ccc([N+](=O)[O-])cc3c2=O)cc1 | -55% |
| Cc1oc(-c2cccc(Cl)c2)nc1CS(=O)(=O)CC(=O)NC1CCCC1 | 6.45% |
| C[C@@H]1CC=C[C@H]2[C@H]1C(=O)N(Cc1ccccc1)[C@H]2c1ccc2ccccc2c1 | 3.52% |
| COc1ccccc1N1CC(C(=O)Nc2nnc(SCC(=O)NC(C)C)s2)CC1=O (stereo not drawn) | 20.1% |
| O=C(CCN1CCOCC1)Nc1ccc(F)cc1 | -10.5% |
| CC(=O)c1ccc(NC(=O)C2CCCN(c3ncnc4c3nc3n4CCCCC3)C2)cc1 (stereo not drawn) | -24.1% |
| COc1ccc(CN2CCN(S(=O)(=O)c3ccccc3)CC2)c(OC)c1OC | 3.14% |
| CCOc1ccc(N(C(=O)c2cnccn2)C(C(=O)NC2CCCCC2)c2ccc(O)cc2)cc1 (stereo not drawn) | 10.4% |
| Cc1ccc(NP(=O)(c2ccccc2)c2nc3ccccc3s2)cc1 (stereo not drawn) | 3.27% |
| CC(C)(C)c1cc(C(=S)N2CCN(CCO)CC2)cc(C(C)(C)C)c1O | -26.6% |
| CCCCn1c(O)c(/C=C/C=C/C=Nc2ccccc2)sc1=S | 31% |
| COCCNC(=O)[C@@]1(Cc2ccccc2)C=C[C@@H](C)N1C(C)=O | 11.5% |
| O=C1CC(N2CCOCC2)C(=O)N1CCc1ccccc1 (stereo not drawn) | 6.86% |
| C/C=C/c1ccc(OCCCCN2CCC(C)CC2)c(OC)c1 | -68.1% |
| COCCn1c(COc2ccc(OC)cc2)nc2ccccc21 | -14.3% |
| COc1ccc(/C=N/NC(=O)c2cccc(Br)c2)cc1CN1CCOCC1 | -82.4% |
| O=C(CN1CCN(C/C=C/c2ccccc2)CC1)NCc1ccccc1 | -73.3% |
| COc1ccc(C(=O)COc2ccc3c(C)cc(=O)oc3c2)cc1 | 11.1% |
| Cc1ccc(SCc2ccc(C(=O)N3CCCC3)cc2)cc1 | -30.1% |

| SMILES | hERG current change (%, negative = inhibition) at 10uM |
| --- | --- |
| CCn1cc(CN2CCC(n3nccc3NC(=O)c3ccc(OC)cc3)CC2)cn1 | -4.16% |
| CC(NC(=O)COC(=O)c1cc([N+](=O)[O-])ccc1N1CCOCC1)c1ccc(F)cc1 (stereo not drawn) | -56.8% |
| N#Cc1nc(-c2ccccc2)oc1NCCCn1ccnc1 | -27.5% |
| Cc1nn(C(C)C(=O)NCCN2CCCC2)c(=O)c2c1sc1ccccc12 (stereo not drawn) | 1.56% |
| O=C(CN1CCOc2ccccc21)N1CCC(Cc2ccccc2)CC1 | -26.3% |
| COc1ccc(NC(=O)COc2ccccc2F)cc1S(=O)(=O)N1CCCCC1 | 6.02% |
| CC1CN(S(=O)(=O)c2ccc(C(=O)N(CCCN(C)C)c3nc4c(Cl)cccc4s3)cc2)CC(C)O1.Cl (stereo not drawn) | -36.7% |
| COc1ccc(S(=O)(=O)NCc2ccc(C(=O)NCc3cccnc3)cc2)cc1 | -1.21% |
| Cc1ccccc1S(=O)(=O)Cc1ccc(C(=O)NCCN2CCN(Cc3ccccc3)CC2)o1 | -61.9% |
| Cn1c(=O)c2c(nc(CN3CCN(C(=O)c4ccco4)CC3)n2Cc2cccc(Cl)c2)n(C)c1=O | -60.1% |
| CCCCc1ccc(-c2nc(-c3ccncc3)no2)cc1 | 16% |
| COc1ccc(CNC(=O)C[C@H]2C(=O)N(C3CCCCC3)C[C@@H]2Cc2ccccc2)cc1 | -5.71% |
| COc1ccc(C(=O)N2CCN(c3ccc([N+](=O)[O-])c(NCCc4ccc(OC)c(OC)c4)c3)CC2)cc1 | 4.2% |
| Cc1ccc(S(=O)(=O)Nc2ccnc3ccccc23)cc1 | -4.28% |
| COc1ccccc1Nc1nc(N)nc(CN2CCC(Cc3ccccc3)CC2)n1 | -84.5% |
| COC(=O)c1ccc(NC(=O)c2c(C(=O)Nc3ccccc3)sc3nc(C)cc(=O)n23)cc1 | 15.3% |
| CNC(=O)NC(=O)COC(=O)c1n[nH]c2ccccc12 | 16.5% |
| CC(C)C[C@H]1CN=C(Nc2ccccc2)N1CCc1ccc(F)cc1 | -62.4% |
| O=C(O)[C@H]1CCCN1S(=O)(=O)c1cccc2cccnc12 | 0.132% |
| CCN1CCN(c2ccc(S(=O)(=O)N3CCOCC3)cc2NC(=O)c2ccccc2SC)CC1 | -60.1% |
| CCN(CC)CCN(C(=O)c1ccc(N2C(=O)CCC2=O)cc1)c1nc2cc3c(cc2s1)OCO3.Cl | -44.6% |
| CC(/C=N/NC(=O)c1ccc(Br)cc1)=C\c1ccccc1 | -3.38% |
| CC/C(=N\O)C(C)(C)/[N+]([O-])=C/c1ccc(Br)cc1 | 5.28% |
| O=C(COc1ccccc1Cl)N1CCCC1 | 5.64% |

| SMILES | hERG current change (%, negative = inhibition) at 10uM |
| --- | --- |
| O=C1CC[C@H](O)CCN1[C@H](CSc1ccccc1)Cc1ccccc1 | -21.7% |
| Cc1ccc2nc3c(c(Nc4cccc(O)c4)c2c1)CCC3.Cl | -70% |
| CCn1c(CCNC(=O)c2cccs2)nnc1SCC(=O)Nc1nc(-c2ccccc2)cs1 | -52% |
| N#Cc1nc(-c2ccc(F)cc2)oc1N1CCN(C(=O)c2ccco2)CC1 | -75.2% |
| CN(Cc1ccccn1)Cc1nc(COc2ccccc2)no1 | -2.85% |
| O=C(c1ccc(NS(=O)(=O)c2cccs2)cc1)N1CCOCC1 | 14.4% |
| CCN1CCCC1CN(Cc1cc2ccc(C)c(C)c2[nH]c1=O)C(=O)Nc1ccccc1OC (stereo not drawn) | -63.3% |
| COc1ccc([C@@H]2CC=C(C(=O)O)[C@H](c3ccc(F)cc3)N2S(=O)(=O)c2ccc(C)cc2)cc1OC | 10.5% |
| COCCCn1c(SCC(=O)NC2CCCC2)nnc1-c1ccco1 | 9.39% |
| CCN1CCN(S(=O)(=O)c2ccc(Cl)c(C(=O)N(C)Cc3cccc(OC)c3)c2)CC1 | -11.2% |
| CCc1cc(C(=O)N(C)CC(=O)Nc2c(Cl)cccc2Cl)sc1C | -2.89% |
| Nc1nnc(-c2ccccc2)c(-c2ccccc2)n1 | -10.7% |
| Cc1cc(=O)oc2c3c(cc(OCC(=O)NCCCn4ccnc4)c12)OC(C)(C)CC3 | -32.1% |
| CN1C(=O)C(CC(=O)O)S/C1=N\N=C\c1ccc(O)cc1O (stereo not drawn) | 6.03% |
| Cc1nnc(SCC(=O)Nc2cccc(Cl)c2)n1CC1CCCO1 (stereo not drawn) | -7.41% |
| CCN(CC)S(=O)(=O)c1ccc(-c2nnc(SCc3nnc(-c4ccccc4)o3)o2)cc1 | 7.63% |
| O=C(CN1CCCCCC1)Nc1ccccc1F.O=C(O)C(=O)O | 9.38% |
| CC(NC(=O)c1cc(-c2ccccc2)nc2ccccc12)C1CCCO1 (stereo not drawn) | -11% |
| Clc1ccc(SCCCCN2CCOCC2)cc1.O=C(O)C(=O)O | -22.5% |
| CCN(CCO)c1nc(N2CCCCC2)c2cnn(C)c2n1 | 3.12% |
| COc1ccc(CN2CCN(C(=O)CCC(=O)Nc3nnc(C4CCCCC4)s3)CC2)cc1F | -50.2% |
